Bioassay records as filed in PubChem BioAssay.
Cycloheximide cs: counter-screen for Shiga toxin inhibitors: cycloheximide protein synthesis inhibition | cell reporter, cycloheximide protein synthesis inhibition counterscreen | max response, % | 12% of 300,000 active | AID 2314; in the data active = max response mostly above about 13%, no sharp cut-off; inactive = mostly below about 14%; note: read at 38.3 µM for the half of the compounds with a filed dose
Shiga toxin inh: Shiga toxin inhibition; Vero cells, Shiga toxin protein synthesis inhibition reporter; inhibition, % at 38.7 µM; 9.2% of 290,000 active; AID 2315; in the data active = inhibition mostly above about 28%, no sharp cut-off; inactive = mostly below about 43%
Pf growth 96h: P. falciparum growth inhibition at 96 hours. P. falciparum luciferase reporter growth, 96 h. Potency, µM (titrated, usually from 28.7 µM), usual class: inhibitors. 6.9% of 320,000 active. AID 504834
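P. falciparum expressing integrated firefly luciferase, in erythrocytes at 2% hematocrit, 0.05% parasitemia, incubated with compounds 96 h at 37 C, 5% CO2. Growth inhibition read as loss of luminescence; two-generation exposure targets delayed-death apicoplast inhibitors.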
Pf growth 48h: P. falciparum growth inhibition at 48 hours (one generation); P. falciparum luciferase growth in erythrocytes, 48 h; Potency, µM (highest dose often 28.7 µM), most hits filed as inhibitors; 5.9% of 310,000 active
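Luminescence readout; reporter = integrated firefly luciferase in P. falciparum. RBC culture at 2% hematocrit, 0.1% parasitemia final, 37 C/5% CO2; decreased signal taken as growth inhibition.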
LmPK inh: blocks Leishmania mexicana pyruvate kinase activity; Q27686; purified LmPK, Kinase-Glo ATP luminescence, 1 h; Potency, µM (doses to about 57.5 µM), actives largely listed as inhibitors; 0.37% of 290,000 active; AID 1721
Target sequence (Q27686 whole entry, looked up): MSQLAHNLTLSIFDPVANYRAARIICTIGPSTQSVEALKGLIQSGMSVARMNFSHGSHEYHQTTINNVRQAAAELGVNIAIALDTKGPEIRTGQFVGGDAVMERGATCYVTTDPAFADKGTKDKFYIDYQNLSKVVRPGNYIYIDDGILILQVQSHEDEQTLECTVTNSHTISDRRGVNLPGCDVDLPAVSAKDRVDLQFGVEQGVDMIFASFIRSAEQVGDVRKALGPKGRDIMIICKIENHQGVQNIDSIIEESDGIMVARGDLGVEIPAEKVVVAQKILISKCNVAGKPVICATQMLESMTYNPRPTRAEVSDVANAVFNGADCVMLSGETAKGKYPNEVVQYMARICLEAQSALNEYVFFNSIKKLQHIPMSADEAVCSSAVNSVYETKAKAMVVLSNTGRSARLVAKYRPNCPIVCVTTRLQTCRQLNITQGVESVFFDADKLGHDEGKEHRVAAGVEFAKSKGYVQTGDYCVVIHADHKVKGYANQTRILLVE
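Pyruvate kinase activity monitored as ATP production (luciferase luminescence). Conditions: 0.1 nM enzyme, 0.5 mM PEP, 0.1 mM ADP, 1 h, RT; normalized against uninhibited and no-enzyme wells.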
Hits are given with their value; n = inactive; u = inconclusive; x = no result shown; [ ] = dose if it differs, or a comment. The list is not random: actives were taken first. Their share in the collection is about 22%. Unless noted, calls come from the whole dose curve; as a rule, active = well fitted inhibition curve with a large enough effect; inconclusive = small, poorly fitted or top-dose-only effect, or another doubt; inactive = no such curve, though single readings can be large or run the other way.

SMILES	Cycloheximide cs	Shiga toxin inh	Pf growth 96h	Pf growth 48h	LmPK inh
COC(=O)c1ccccc1S(=O)(=O)N1CCc2nc(-c3ccc(OC)cc3C)c3c(c2C1)CO[C@@H](c1ccccc1)C3	x	x	x	x	n[11.5 µM]
CCOCCCNC(=O)CN1C(=O)/C(=C/c2ccccc2C)Sc2ccccc21	n	n	u	n	n
CCOC(=O)N1CCC(N2Cc3cccc(C(=O)Nc4ccc(F)cc4)c3C2=O)CC1	n	n	n	3.29µM	n
O=C(O)c1ccc(S(=O)(=O)N[C@H](Cc2c[nH]c3ccccc23)C(=O)O)cc1	n	n	n	n	x
CSc1ccc(/C=N/Nc2ccc(Cl)c(C(=O)O)c2)cc1	52	189	n	n	n
CCN(CC(=O)Nc1c(F)cccc1F)C(=O)c1ccc2c(c1)S(=O)(=O)N=C1CCCCCN12	x	x	n	n	x
CC(=O)N1c2ccccc2CCc2ccc([N+](=O)[O-])cc21	n	n	n	n	n
CC(=O)N1c2ccc(S(=O)(=O)N3CCC(C(=O)NCc4ccc(Cl)cc4)CC3)cc2CC1C (centres undefined)	n	n	n	9.3µM	n
CC(C)N(Cc1nc(-c2ccc(Cl)cc2)no1)C(=O)C(c1ccccc1)c1ccccc1	n	n	8.3µM	x	n
Cc1cc(NC(=O)COc2ccc3ccccc3c2)no1	31	n	u	n	n
COc1ccc(C)cc1Nc1n[n+](-c2ccccc2)c(-c2ccc(OC)c(OC)c2OC)s1	n	n	1µM	u	n
Cc1cc(S(=O)(=O)N(Cc2ccccc2Cl)c2ccc3c(c2)CCC3)ccc1-n1cnnn1	n	n	n	12µM	n
CN(C1CCCCC1)S(=O)(=O)c1ccc(C(=O)O)cc1	n	n	12µM	x	n
CC1CCC(=O)N(CCC#N)CC1 (centres undefined)	n	n	n	n	n
O=C(O)c1ccc(N2C(=O)CC(N3CCC(c4nc5ccccc5[nH]4)CC3)C2=O)cc1 (centres undefined)	n	n	n	u	n
COc1ccc(C(=O)NC(=S)Nc2ccc(N3CCOCC3)c(Cl)c2)cc1[N+](=O)[O-]	n	n	u	u	n
CCC(C)C(=O)Nc1ccc(S(=O)(=O)N2CCCC2)cc1 (centres undefined)	n	n	n	n	n
COC(=O)c1cccc(NC(=O)/C=C/c2cccc([N+](=O)[O-])c2)c1	15	n	n	n	n
CCC(C)NC(=O)c1ccc(NC(=O)C2=C(C)OCCS2)cc1 (centres undefined)	n	n	n	n	n
COc1ccccc1/C=C/c1nc(S(=O)(=O)c2ccccc2)c(N(C)C)o1	n	n	u	u	n
CC(=O)N[C@@H](CC(=O)O)C(=O)O	x	x	n	n	x
COc1cc(/C=C2\COC/C(=C\c3ccc(O)c(OC)c3)C2=O)ccc1O	33	37	u	10µM	n
COc1ccc2c(c1)CCC1C2=NN(/C(C)=C/C(C)=O)C1c1cccc(F)c1 (centres undefined)	31.5	47.3	n	n	n
CCCCn1c(N)c(N(CCOC)C(=O)CCCc2nc3ccccc3s2)c(=O)[nH]c1=O	x	x	n	n	x
CCc1cc2c(=O)c(-c3ccc4c(c3)OCCO4)c(C)oc2cc1OS(C)(=O)=O	n	n	4.1µM	u	n
SMILES	Cycloheximide cs	Shiga toxin inh	Pf growth 96h	Pf growth 48h	LmPK inh
CC1=C(C(=O)Nc2ccc(C)cc2C)C(c2ccc(Cl)cc2)n2nc(C(=O)OC(C)C)nc2N1 (centres undefined)	n	n	u	n	n
COc1ccc(OC)c(S(=O)(=O)Nc2cc(C(=O)O)ccc2N2CC3CC(C2)c2cccc(=O)n2C3)c1 (centres undefined)	n	n	n	n	n
O=C(CCNS(=O)(=O)c1ccccc1)N1CCN(C(c2ccccc2)c2ccccc2)CC1	n	n	5.9µM	u	n
COc1ccc(Nc2nc(NC(C)(C)C)nc(N3CCOCC3)n2)c(OC)c1	n	n	n	u	n
Cc1ccc(NC(=O)c2cc(S(=O)(=O)N(C)C)ccc2N2CCCC2)cc1F	n	n	n	n	n
Fc1cccc(-c2csc(-c3ccno3)n2)c1	25	38	n	n	n
Cc1ccc(-c2noc(CN(C(=O)C(c3ccccc3)c3ccccc3)C(C)C)n2)cc1	n	n	u	u	n
CCOC(=O)c1ccc(NC(=S)Nc2ccc(C)cc2)cc1	n	n	n	n	n
COc1cc(/C=N/NC(=O)COc2ccc(C)cc2)ccc1OC(=O)c1cccs1	16.3	n	n	n	n
O=C(NNC(=O)c1ccccc1Cl)c1ccncc1	n	n	n	n	n
COCCN1C=C(C(=O)OC)C(c2ccc(Cl)cc2)C(C(=O)OC)=C1	n	n	n	10.4µM	n
COc1ccc(C(=O)C2CCCN(C(=O)c3cc(C4CC4)[nH]n3)C2)c(C)c1 (centres undefined)	n	n	15µM	n	n
COc1ccc(C2=NOC(C(=O)NCc3cccs3)C2)cc1 (centres undefined)	18	n	x	x	n
Cn1ncc2c(Nc3ccc(O)cc3)nc(Cl)nc21	n	n	n	n	n
CC(=O)Nc1cccc(NC(=O)c2cccc3cccnc23)c1	19	n	n	u	n
N#CC1=C(N)NC(SCC(=O)c2ccccc2)=C(C#N)C12CCCC2	40	67	u	n	n
CCC(C)NC(=O)CSc1nnc(-c2cc(-c3cccs3)nc3ccccc23)o1 (centres undefined)	n	n	u	x	n
Cc1cc(/C=N/Nc2nc(N)ncc2[N+](=O)[O-])c(C)n1-c1cccc(C(F)(F)F)c1	26	62	n	n	n
CCCC(=O)Nc1ccc(Br)cn1	n	n	n	x	n
CN(CC(=O)Nc1cccc2ccccc12)C(=O)c1cccc(S(=O)(=O)N(C)C)c1	n	n	u	u	n
COc1ccc(OC)c(C2=Nn3c(nnc3-c3cccc(OC(C)C)c3)SC2)c1	n	n	u	8.3µM	n
CCn1c(SCC(=O)N2CC(C)OC(C)C2)nc2c([nH]c3ccccc32)c1=O (centres undefined)	n	n	u	6.6µM	n
COc1ccc(N2C=C3C(=O)C(C)(OC(=O)CCc4ccccc4)C(=O)C=C3C=C2c2ccc(C#N)cc2)cc1 (centres undefined)	n	n	u	u	n[11.5 µM]
Cc1c(-n2cc(C(=O)c3cc(Cl)ccc3O)cc(C#N)c2=O)c(=O)n(-c2ccccc2)n1C	n	n	n	n	n
Cc1ncoc1C(=O)Nc1ccc2c(c1)OCCO2	47	77	n	n	16µM
SMILES	Cycloheximide cs	Shiga toxin inh	Pf growth 96h	Pf growth 48h	LmPK inh
COc1ccc(NC(=O)COC(=O)CNS(=O)(=O)/C=C/c2ccccc2)cc1OC	x	x	n	n	x
CCOC(=O)c1c(CSC(=N)N)n(C)c2cc(Br)c(OC(C)=O)cc12	n	n	n	u	n
CCOc1ccccc1NC(=O)C1CCCN(c2c(CC)c(C)nc3ncnn23)C1 (centres undefined)	n	n	n	10µM	n
Cc1ccc(/C=N/N2CCN(c3ccccc3)CC2)cc1	19.3	n	n	n	n
Cc1cccc(C(=O)N[C@H](C(=O)OCC(=O)NC(=O)c2cccn2C)C(C)C)c1	32	n	n	n	n
O=C(NCCO)C(=O)Nc1cc2c3c(c1)CCC(=O)N3CCC2	n	n	n	n	n
C/C(=N\NC(=S)Nc1ccccc1C)c1cc2ccccc2o1	17	26	7.4µM	u	n
Cc1cc(/C=C2\SC(=S)NC2=O)c(C)n1-c1cccc(O)c1	40.9	64.5	n	n	n
O=C1c2ccccc2C(=O)N1CCCCCCc1ccccc1	x	x	n	n	x
